Compound activity (PubChem)
This excerpt belongs to a sample that is enriched for hits.
LmPK inhibitor = blocks Leishmania mexicana pyruvate kinase activity; purified LmPK, Kinase-Glo ATP luminescence, 1 h; AID 1721; Q27686; Potency, µM (doses to about 57.5 µM), most hits filed as inhibitors; 290,000 tested, 0.37% active
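Screened at intermediate enzyme activity to detect both inhibitors and activators: LmPK at 0.1 nM, with a 0.5 nM enzyme column as activation reference. PEP 0.5 mM, ADP 0.1 mM; ATP detected by luminescence after 1 h.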
Shiga toxin inh = blocks Shiga toxin action in Vero cells; Vero cells, Shiga toxin protein synthesis inhibition reporter; AID 2315; 290,000 tested, 9.2% active; inhibition, % at 38.7 µM; in the data active = inhibition mostly above about 28%, no sharp cut-off; inactive = mostly below about 43%
CHX counter = affects cycloheximide protein synthesis inhibition readout, counter-screen | cell reporter, cycloheximide protein synthesis inhibition counterscreen | max response, % | 300,000 tested, 12% active; in the data active = max response mostly above about 13%, no sharp cut-off; inactive = mostly below about 14%; note: read at 38.3 µM for the half of the compounds with a filed dose
Giardia FBPA inh = Giardia lamblia aldolase inhibition. A8B2U2. purified Giardia FBPA. Potency, µM (highest dose often 59.6 µM), most hits filed as inhibitors. 290,000 tested, 0.71% active; note: nearly all actives have a fitted effect of over 55% in size
Target sequence (A8B2U2 whole entry, looked up): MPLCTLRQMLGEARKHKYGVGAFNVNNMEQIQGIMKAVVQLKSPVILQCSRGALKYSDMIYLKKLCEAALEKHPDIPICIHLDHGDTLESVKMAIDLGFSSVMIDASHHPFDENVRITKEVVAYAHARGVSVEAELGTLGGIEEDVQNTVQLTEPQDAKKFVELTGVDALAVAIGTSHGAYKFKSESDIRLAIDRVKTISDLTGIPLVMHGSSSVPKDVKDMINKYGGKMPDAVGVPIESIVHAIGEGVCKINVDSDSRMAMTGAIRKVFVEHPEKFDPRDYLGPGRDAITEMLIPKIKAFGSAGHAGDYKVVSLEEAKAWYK
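Giardia FBPA (40 nM reagent) was preincubated 10 min at RT with compound (up to 57.5 uM final), then substrate plus GAPDH/TPI/NAD/arsenate coupling system with diaphorase/resazurin was added; resorufin fluorescence (525/598 nm) was read after 20 min.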
RE007 growth inh = less growth of the S. pombe RE007 Vpr strain | S. pombe RE007 Vpr strain, BacTiter-Glo ATP luminescence, 24 h | Potency, µM (highest dose often 92.2 µM), usual class: inhibitors | 360,000 tested, 0.21% active; active = well fitted falling curve with a large enough effect; inconclusive = small, poorly fitted or top-dose-only effect; inactive = no such curve, though single readings can be large or run the other way; note: nearly all actives have a fitted effect of over 50% in size
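Fission yeast strain RE007, carrying one chromosomally integrated HIV-1 vpr copy, was seeded at OD 0.01 in PMG+AL medium with 23 nL pinned compound. After 24 h at 30 °C and 99% humidity, viability was read by BacTiter-Glo luminescence.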
TbPYK inhibitor = T. brucei pyruvate kinase inhibition. Q57TT1. TbPYK enzyme, Kinase-Glo Plus ATP luminescence, 45 min. Potency, µM (doses to about 76.8 µM), usual class: inhibitors. 410,000 tested, 0.12% active; note: nearly all actives have a fitted effect of over 50% in size
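Assay buffer: 50 mM TEA pH 7.2, 100 mM KCl, 10 mM MgCl2, 0.05% BSA, 0.01% Tween-20. Pyruvate kinase from T. brucei plus substrate met compound, then ADP (130 uM final). Luminescence was read post 45 min RT.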
A number is an active result; [ ] = remark or other dose. Unless noted, calls come from the whole dose curve; as a rule, active = well fitted curve in the direction sought with a large enough effect; inconclusive = small, poorly fitted or top-dose-only effect, or another doubt; inactive = no such curve, though single readings can be large; an effect the other way counts as inactive or inconclusive.

O=[N+]([O-])c1nn(-c2ccc3c(c2)OCCO3)n(O)c1=Nc1ccccc1 was read as LmPK inhibitor inactive, Shiga toxin inh 168, CHX counter 142, Giardia FBPA inh inconclusive, RE007 growth inh inactive and TbPYK inhibitor inactive.
COc1ccc(CNc2ccc(-c3ccccc3OC)nn2)cc1 was read as LmPK inhibitor inactive, Shiga toxin inh inactive, CHX counter 22, Giardia FBPA inh inactive, RE007 growth inh inactive and TbPYK inhibitor inactive.
Screening O=C1c2ccccc2-c2cccnc21 returned LmPK inhibitor inactive, Shiga toxin inh inactive, CHX counter inactive, Giardia FBPA inh inactive, RE007 growth inh inactive and TbPYK inhibitor inactive.
Cc1cc(NC(=O)c2cccs2)ncc1NC(=O)C(C)(C)C was read as LmPK inhibitor inactive, CHX counter 32, Giardia FBPA inh inactive, RE007 growth inh inactive and TbPYK inhibitor inactive.
CN(C)c1ccc(/C=C(\C#N)c2nc3ccccc3c(=O)[nH]2)cc1 was read as TbPYK inhibitor inactive.
Screening CCn1c(=O)n(CC)c2cc(N3CCCC3)c(NC(=O)c3cc(Cl)ccc3OC)cc21 returned LmPK inhibitor inactive, Shiga toxin inh inactive, CHX counter inactive, Giardia FBPA inh inactive, RE007 growth inh inactive and TbPYK inhibitor inactive.
For Cc1cccc(NC(=O)c2ccc(N3C(=O)C4CCCCC4C3=O)cc2)c1C (configuration not stated) the results were LmPK inhibitor inactive, Shiga toxin inh inactive, CHX counter inactive, RE007 growth inh inactive and TbPYK inhibitor inactive.
Screening CCC1CCc2sc(C(=O)O)cc2C1 (configuration not stated) returned LmPK inhibitor inactive, Shiga toxin inh inactive, CHX counter inactive, Giardia FBPA inh inactive, RE007 growth inh inactive and TbPYK inhibitor inactive.
`O=S(=O)(c1ccccc1)N1CCN(S(=O)(=O)c2ccc3c(c2)OCCO3)CC1` gave Shiga toxin inh inactive and CHX counter inactive.
For O=C(CNc1ccc2ccccc2c1)N/N=C/c1ccccn1 the results were LmPK inhibitor inactive, Shiga toxin inh inactive, CHX counter inactive, Giardia FBPA inh inconclusive, RE007 growth inh inactive and TbPYK inhibitor inactive.
`O=C(COc1ccc(F)cc1)c1c(O)cc(O)cc1O` gave LmPK inhibitor inactive, Shiga toxin inh 119, CHX counter 48, Giardia FBPA inh inactive, RE007 growth inh inactive and TbPYK inhibitor inactive.
`COc1ccccc1NC(=O)CSc1cn(CC(=O)N2CCCC2)c2ccccc12` gave TbPYK inhibitor inactive.
Screening O=C(c1noc2c1CCCC2)N1CCN(c2ccccc2)CC1 returned LmPK inhibitor inactive, Shiga toxin inh inactive, CHX counter 20.5, Giardia FBPA inh inactive, RE007 growth inh inconclusive and TbPYK inhibitor inactive.
For O=C(c1nnsc1S(=O)c1ccc(Cl)cc1)N1CCOCC1 (configuration not stated) the results were LmPK inhibitor inactive, Shiga toxin inh inactive, CHX counter 60, Giardia FBPA inh inactive, RE007 growth inh inconclusive and TbPYK inhibitor inactive.
`CNC(=S)N(C1=NCC(c2ccc([N+](=O)[O-])cc2)S1)c1ccccc1` (configuration not stated) gave LmPK inhibitor inactive, Shiga toxin inh 56, CHX counter 39, Giardia FBPA inh inactive, RE007 growth inh inactive and TbPYK inhibitor inactive.
For COc1ccc2nc3cc(Cl)ccc3c(Nc3cc(C(C)C)c(O)cc3C)c2c1 the results were LmPK inhibitor inactive, Shiga toxin inh 27.1, CHX counter inactive, Giardia FBPA inh inactive, RE007 growth inh inactive and TbPYK inhibitor inactive.
`COc1cc(OC)c(N(C)C(=O)c2nn(C)c3c2CSc2ccccc2-3)cc1Cl` gave TbPYK inhibitor inactive.
For Cc1cc(C)c(C(=O)CSc2nnc(N)s2)cc1C the results were LmPK inhibitor inactive, Shiga toxin inh inactive, CHX counter 26, Giardia FBPA inh inactive, RE007 growth inh inactive and TbPYK inhibitor inactive.
Screening Cc1cc(C(=O)COC(=O)c2ccc3c(c2)NC(=O)CS3)c(C)n1CC1CCCO1 (configuration not stated) returned LmPK inhibitor inactive, Shiga toxin inh 56, CHX counter 38, Giardia FBPA inh inactive and TbPYK inhibitor inactive.
For O=C(NCCOc1ccccc1)C1CCC(=O)N(CCCN2CCOCC2)C1 (configuration not stated) the results were RE007 growth inh inactive and TbPYK inhibitor inactive.
CSCC[C@H](N)C(=O)N[C@@H](CO)C(=O)N[C@@H](CCCN=C(N)N)C(=O)N1CCC[C@H]1C(=O)N[C@@H](C)C(=O)N[C@@H](CS)C(=O)N1CCC[C@H]1C(=O)N[C@@H](CC(N)=O)C(=O)N[C@@H](CC(=O)O)C(=O)N[C@@H](CCCCN)C(=O)N[C@@H](Cc1ccc(O)cc1)C(=O)N[C@@H](CCC(=O)O)C(=O)O was read as Shiga toxin inh inactive, CHX counter inactive and Giardia FBPA inh inactive.
C/C(=N\Nc1ccccn1)c1ccc(Br)s1 was read as RE007 growth inh inconclusive and TbPYK inhibitor inactive.
Screening O=C(/C=C\NCC(=O)c1ccccc1)c1ccc2ccccc2c1 returned LmPK inhibitor inactive, Shiga toxin inh 51.9, CHX counter 11.7, Giardia FBPA inh inactive, RE007 growth inh inactive and TbPYK inhibitor inactive.
COCc1cc(=O)[nH]c(Nc2nc(C)c3ccccc3n2)n1 was read as LmPK inhibitor inactive, Shiga toxin inh inactive, CHX counter inactive, Giardia FBPA inh inactive, RE007 growth inh inactive and TbPYK inhibitor inactive.
`O=C(NCc1cccs1)C1CCN(S(=O)(=O)c2ccc(Br)s2)CC1` gave LmPK inhibitor inactive, Shiga toxin inh inactive, CHX counter inactive, Giardia FBPA inh inactive, RE007 growth inh inactive and TbPYK inhibitor inactive.
CC(C)(C)c1ccc(NC(=O)c2c(F)cccc2Cl)cc1 was read as LmPK inhibitor inactive, Shiga toxin inh 55.2, CHX counter 31.2, Giardia FBPA inh inactive, RE007 growth inh inconclusive and TbPYK inhibitor inactive.
Screening O=c1c2c3c(sc2nc2n1CCCCC2)C(O)CCC3 (configuration not stated) returned LmPK inhibitor inactive, Shiga toxin inh 70, CHX counter 55, Giardia FBPA inh inactive, RE007 growth inh inactive and TbPYK inhibitor inactive.
CC(C)CC(=O)Nc1cccc(-c2csc(-c3ccccc3)n2)c1 was read as LmPK inhibitor inactive, Shiga toxin inh active, CHX counter 39, Giardia FBPA inh inactive, RE007 growth inh inactive and TbPYK inhibitor inactive.
For C=CCN1CCN(C(=O)c2cc3c(s2)CCC(CC)C3)CC1 (configuration not stated) the results were LmPK inhibitor inactive, Shiga toxin inh 50.3, CHX counter 36.5, Giardia FBPA inh inactive, RE007 growth inh inactive and TbPYK inhibitor inactive.
Cc1nc2ccccc2n1Cc1ccccc1 was read as LmPK inhibitor inactive, CHX counter inactive, Giardia FBPA inh inactive, RE007 growth inh inactive and TbPYK inhibitor inactive.
Cc1ccccc1CSCC(=O)Nc1ccccc1-c1ccccc1 was read as LmPK inhibitor inactive, Shiga toxin inh inactive, CHX counter inactive, Giardia FBPA inh inactive and TbPYK inhibitor inactive.
Screening Cc1ccc(-c2c3c(=O)n(C)c(=O)n(C)c3c3c(C)nc4ccccc4n23)cc1 returned TbPYK inhibitor inactive.
Screening O=C(Cc1cccc2ccccc12)N/N=C/c1ccc(Sc2cccc3cccnc23)o1 returned LmPK inhibitor inactive, Shiga toxin inh inactive, CHX counter inactive and Giardia FBPA inh inactive.
